Experimental data reported in the supplement of paper PMC6555819.

Columns and labels:
Test in all cases: PBM binding z-score (relative to random genomic background probes); higher = stronger binding; sequences stand for … in GC…GCGATTGACAGCGTAGAATGAAGG
[1] = system: RARb homodimer (NR concentration 270 nM)
In short: (§1)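 Regression normalization was applied to scanned fluorescence from custom Agilent 4×180K protein-binding microarrays. Before scanning, arrays were incubated 1 h with ligand-free nuclear receptor dimers, and binding was detected with antibodies against each partner (one per run). Binding z-scores use the random background probes as reference.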

[2] = system: RARg:RXRa (NR concentration 270 nM, RXRa partner concentration 90 nM)
In short: as §1

[3] = system: RARg homodimer (NR concentration 270 nM)
In short: as §1

[4] = system: RXRa DBDmut IVT, anti-RXR (DBD mutation: RXRa K156A/R161A, NR concentration 90 nM)
In short: as §1

[5] = system: RXRa homodimer (NR concentration 180 nM)
In short: as §1

[6] = system: THRa:RXRa (NR concentration 90 nM, RXRa partner concentration 90 nM)
In short: as §1

[7] = system: THRa homodimer (NR concentration 90 nM)
In short: as §1

[8] = system: VDR homodimer (NR concentration 270 nM)
In short: as §1

Row | Sequence | PBM binding z-score [1] | PBM binding z-score [2] | PBM binding z-score [3] | PBM binding z-score [4] | PBM binding z-score [5] | PBM binding z-score [6] | PBM binding z-score [7] | PBM binding z-score [8]
1 | CGAACTACGTCAGAACAGGACAGTGAAGGATGAT | -0.0991 | -0.0189 | 0.316 | 0.247 | -0.063 | 0.397 | -0.497 | -0.159
2 | TCTAGTAGATCAACAGGAGGTTAAGAAAGATCGA | 0.413 | 0.662 | 0.244 | 0.766 | 0.901 | 0.727 | -0.505 | 0.097
3 | ATTTCTAGGTAAAGTTCAGTGAAAGATCGATAGA | 2.55 | 2.02 | 2.7 | 1.59 | 1.44 | 1.48 | 0.574 | 2.39
4 | AGAATGAGGTTTTACGTAGATCAGGGAAGAAAGT | -0.169 | -0.132 | 0.114 | 0.185 | -0.108 | 0.3 | 0.0915 | 0.172
5 | ATCGAAAGGTGGAAGGTGAGTATACCCACCCGAA | 0.363 | 0.767 | 0.717 | -1.21 | 1.12 | 0.406 | -0.497 | 0.146
6 | GTACCACGGTGAATAGGTCGTTGATGAGTAGGCG | 0.859 | 0.755 | 0.261 | -0.3 | 0.707 | 0.209 | -0.565 | 0.098
7 | ATCTCTAGGTCAAGATAGTTCAGTGAATGCAAAT | 3.89 | 4.63 | 5.48 | 1.58 | 3.14 | 3.35 | 1.71 | 1.73
8 | AGAATGAGGTTATACGTAGATCAGGGGAGAAAGT | 0.956 | 1.78 | 1.26 | 2.05 | 2.14 | 2.25 | 0.738 | 1.45
9 | ATCGAAAGGTCGAGGTGATTATAGAGAAAGGGAA | 2.72 | 4.24 | 4.23 | 0.927 | 4.29 | 2.54 | 0.338 | 0.821
10 | CATACTAGGTCAAGGTCAAAGTCGGTTTGTGCCA | 5.08 | 6.18 | 6.66 | 3.15 | 5.93 | 4.24 | 3.85 | 4.88
11 | GCTAGTTGGTGAGTAAAAGGTCACACACCGGTCG | 4.97 | 4.87 | 4.37 | 0.235 | 5.35 | 3.48 | 1.6 | 1.57
12 | CCTACTGGGCCAAAAAGGTCATTGAGGCCGATAA | 4.37 | 4.72 | 4.17 | 0.821 | 4.63 | 3.4 | 0.793 | 3.39
13 | CCGACTGGGGCAGAAAGGTTGCCATACCATCCGG | 0.631 | 0.253 | 0.175 | -1.11 | 0.422 | -0.0628 | -0.642 | -0.404
14 | TTACCAAGGTGAGCTGAGCTCGTTGATCCAACTC | -0.157 | -0.164 | -0.277 | -0.78 | 0.0974 | 1 | -0.222 | -0.959
15 | CTCGAAAGGTCGGTTGATGTGAGTATACGGATAA | 1.8 | 2.39 | 2.37 | 0.767 | 1.96 | 2.01 | -0.0197 | 0.986
16 | CCGACTGGGGCATAAGGATACCATAAGCCAGCCC | -0.129 | -0.00817 | 0.301 | -0.682 | 0.0556 | 0.92 | 0.5 | -0.401
17 | CAAACTAGGTCACCGGAAGTTCAAAGTCCGCATG | 4.69 | 7 | 6.24 | 2.68 | 4.64 | 3.85 | 2.14 | 4.8
18 | CGAACTAGGTGAGAACAGGACAGTGAAGGATGAT | 0.34 | 0.567 | 0.579 | 0.0565 | 0.458 | 1.21 | 0.0768 | 0.286
19 | ATCTCTAGGTAAAAGTTCAGTGAGTCCCGAGGAT | 2.32 | 1.86 | 1.93 | 0.855 | 1.73 | 1.13 | 0.291 | 2.34
20 | TCGGCTAGGTCAGTTGGTCAGCTAACGAGCTGCC | 2.79 | 2.88 | 3.91 | 0.368 | 0.942 | 1.14 | -0.051 | -0.233
21 | CTCGAAAGGTCGGTTGAGGTGATTATACGGATAA | 2 | 2.51 | 2.53 | 0.846 | 2.12 | 4.96 | 1.15 | 0.404
22 | GATAGAGGGTCAGCTAGAGGCCAGAGTATGGAAA | 3.28 | 6.38 | 4.5 | 0.579 | 3.71 | 2.39 | -0.103 | 0.387
23 | CGAACTAAGTCAAGGACAGTGAATCTCCGCACGC | 0.164 | 0.0358 | 0.274 | 0.417 | -0.164 | 1.45 | 1.12 | -0.0534
24 | TCATATAGGTAAAAGGTGAATGTCGGTGTGGTAA | 1.88 | 1.75 | 1.04 | 1.81 | 2.85 | 1.5 | 0.686 | 0.531
25 | ACTTACGGGTTAACGAGGTTATAGCACGCGTATA | 1.62 | 2.26 | 1.43 | 1.02 | 3.01 | 3.09 | 0.992 | 1.96
26 | CCTACTGGGCCAACAGGTCATTGATATCAACGTT | 2.5 | 2.56 | 2.13 | 0.159 | 1.91 | 1.63 | 0.207 | 0.761
27 | CCAGCCAGGTGAAAGGTAACTCAGTCTGGTACGC | 0.43 | 0.724 | 0.203 | -0.519 | 1.37 | 1.55 | 0.326 | -0.192
28 | AGCATGAGGTTATACGTAGATCAGGGAAGAAAGT | 0.998 | 1.64 | 1.3 | 1.63 | 1.8 | 2.11 | 0.665 | 0.812
